Assay results: PubChem BioAssay (NCI)
This is part of a sample that, as a whole, favours compounds with a hit. Of some 79,000 tested, about 15% had one in any assay. Active and inactive are the calls of the source. Cut-off read from the data, not from the text of the source: active = growth inhibition above about 70%; inactive = the rest.

Experiments:
[1] = NCI Yeast Anticancer Drug Screen. Data for the rad52 strain (AID 147);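 note: 0% = growth of vehicle-treated control cultures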; details: S. cerevisiae rad52 mutant growth inhibition, hits give high values
In short: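 Inhibition of yeast growth, referenced to vehicle controls, was the measured output for a strain with defective DNA damage repair.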

[2] = NCI Yeast Anticancer Drug Screen. Data for the wt1 strain (AID 149);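 note: 0% = growth of vehicle-treated wt1 cultures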; details: S. cerevisiae wt1 strain (SPY 50644) growth inhibition, hits give high values
In short: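 Yeast wt1 strain exposed to compounds; growth inhibition measured relative to vehicle-treated controls.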

[3] = NCI Yeast Anticancer Drug Screen. Data for the rad50EPP+ strain (AID 151);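 note: 0% = growth of vehicle-treated control cultures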; details: S. cerevisiae rad50 mutant strain, hits give high values
In short: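 Genetically defined yeast (rad50EPP+, DNA damage repair alteration) is grown with compound, and inhibition of growth is expressed relative to vehicle-treated controls.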

[4] = NCI Yeast Anticancer Drug Screen. Data for the mgt1 strain (AID 153); details: S. cerevisiae mgt1 mutant growth inhibition, hits give high values
In short: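 In the mgt1 strain, test compounds were added and growth inhibition was determined relative to vehicle-treated controls.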

[5] = NCI Yeast Anticancer Drug Screen. Data for the rad50 strain (AID 155);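 note: 0% = growth of vehicle-only cultures of the same strain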; details: S. cerevisiae rad50 strain growth inhibition, hits give high values
In short: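 Yeast carrying a defined DNA repair defect were exposed to test compounds, and growth was compared with vehicle-treated controls to give percent inhibition.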

[6] = NCI Yeast Anticancer Drug Screen. Data for the mec2-1 strain (AID 157); details: S. cerevisiae mec2-1 strain, hits give high values
In short: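 Each compound was tested on mec2-1 yeast, a strain altered in DNA damage repair or cell cycle control. Growth inhibition is reported relative to vehicle.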

[7] = NCI Yeast Anticancer Drug Screen. Data for the rad14 strain (AID 159);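 note: 0% = growth of vehicle-treated control cultures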; details: S. cerevisiae rad14 strain growth inhibition, hits give high values
In short: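 Yeast cells carrying a defined DNA-repair defect were exposed to compounds, and growth inhibition was calculated relative to vehicle-treated control cultures.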

[8] = NCI Yeast Anticancer Drug Screen. Data for the sgs1 mgt1 strain (AID 161);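 note: 0% = growth of cultures given vehicle only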; details: S. cerevisiae sgs1 mgt1 strain, hits give high values
In short: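 Inhibition of yeast growth, normalised to vehicle-treated controls, is reported for a strain bearing genetic alterations in DNA damage repair.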

[9] = NCI Yeast Anticancer Drug Screen. Data for the CLN2oe strain (AID 163);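 note: 0% = growth of vehicle-only control cultures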; details: S. cerevisiae CLN2oe strain, hits give high values
In short: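 First, the altered yeast strain was treated with each compound; second, its growth was measured; finally, inhibition was derived by comparison with vehicle controls.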

[10] = NCI Yeast Anticancer Drug Screen. Data for the cln2 rad14 strain (AID 165);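 note: 0% = growth equal to vehicle treated cultures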; details: S. cerevisiae cln2 rad14 strain, hits give high values
In short: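 Test compounds were added to cln2 rad14 yeast cultures; inhibition of growth was then determined by comparison with vehicle treatment.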

[11] = NCI Yeast Anticancer Drug Screen. Data for the bub3 strain (AID 167); details: S. cerevisiae bub3 mutant strain, hits give high values
In short: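 Compounds were applied to a genetically altered yeast strain carrying a cell-cycle control defect. Growth inhibition was scored against vehicle-treated controls.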

[12] = at 5.0 µM (retest, dose inferred, filed as 0.5)
[13] = at 50.0 µM (retest, dose inferred, filed as 5.0)

Measured: growth inhibition

N#Cc1ccc(C2NN=CC23C(=O)c2ccccc2OC3c2ccccc2)cc1 (stereo not given)
active: [5]; at 50.0 µM 73.3% | [6]; [13] 85% | [6]; at 50.0 µM 77% | [8]; [13] 93% | [8]; at 50.0 µM 77.5%
inactive: [1]; at 1.2 µM 2% | [1]; at 3.7 µM 5% | [1]; at 11.0 µM 4% | [1]; at 33.0 µM 3% | [1]; at 100.0 µM 5% | [2]; at 1.2 µM 0% | [2]; at 3.7 µM 0% | [2]; at 11.0 µM -1% | [2]; at 33.0 µM -2% | [2]; at 100.0 µM 2% | [3]; at 1.2 µM -2% | [3]; at 3.7 µM 0% | [3]; at 11.0 µM -1% | [3]; at 33.0 µM -3% | [3]; at 100.0 µM 3% | [4]; at 1.2 µM -4% | [4]; at 3.7 µM -2% | [4]; at 11.0 µM 5% | [4]; at 33.0 µM -3% | [4]; at 100.0 µM 2% | [5]; at 1.2 µM 2% | [5]; at 3.7 µM 4% | [5]; [12] 10% | [5]; at 11.0 µM -6% | [5]; at 33.0 µM 5% | [5]; [13] 66% | [5]; at 100.0 µM 3% | [6]; at 1.2 µM 2% | [6]; at 3.7 µM -2% | [6]; [12] -19% | [6]; at 11.0 µM -3% | [6]; at 33.0 µM -4% | [6]; at 100.0 µM 1% | [7]; at 1.2 µM 0% | [7]; at 3.7 µM 1% | [7]; at 11.0 µM 5% | [7]; at 33.0 µM 3% | [7]; at 100.0 µM 3% | [8]; [12] -22% | [9]; at 1.2 µM -2% | [9]; at 3.7 µM 2% | [9]; at 11.0 µM 5% | [9]; at 33.0 µM -1% | [9]; at 100.0 µM 5% | [10]; [12] -16% | [10]; [13] 38% | [10]; at 50.0 µM 61% | [11]; at 1.2 µM -7% | [11]; at 3.7 µM 0% | [11]; [12] -28% | [11]; at 11.0 µM 7% | [11]; at 33.0 µM -2% | [11]; [13] 16% | [11]; at 50.0 µM 64% | [11]; at 100.0 µM 0%
